In ChEMBL document CHEMBL3988442, “University of Dundee, Small-Polar-MMV Screening Library” (2021):
The whole screen tested about 48,000 compounds, of which about 13,000 (27%) showed an effect of 50% or more. The list shows a part of the results.

System: Wolbachia pipientis
Test: Anti-Wolbachia Cell-Based Screen
Assay type: functional
Design: scale not given: in the data most compounds retested in dose-response had high values
Details: 5 µM

| Structure (SMILES) | Percent Effect |
| --- | --- |
| CC(=O)N1CCCN(CCCc2ccccc2)CC1 | -14.81% |
| CCCn1nnc(NCc2cc(Br)cc(Br)c2OC)n1 | 116% |
| Cc1cnn(CC2CN(Cc3cccc(C(=O)N(C)C)c3)CCO2)c1 (configuration not stated) | 5.735% |
| Cc1noc([C@@H](C)NCc2cccc(Cl)c2)c1C(=O)O.Cl | -9.594% |
| COc1ccc(CC(=O)N2CC[C@@H]3CN(C)S(=O)(=O)[C@@H]3CC2)cc1 | 96.9% |
| CC(C)C(O)C1(CNC(=O)Nc2ccc(CN3CCOC3=O)cc2)CC1 (configuration not stated) | -15.4% |
| COCc1ncn2c1CN(C(=O)c1ccco1)CC2 | 113.2% |
| CN(Cc1ccc2nsnc2c1)CC1(O)CCNC1 (configuration not stated) | 4.818% |
| O=C1N(Cc2ccccc2)C[C@H]2CN(Cc3ccccc3Cl)CCN12 | -1.651% |
| Cc1ccc2cc(CNCCN3CCCC3)c(=O)[nH]c2c1 | 112.1% |
| CS(=O)(=O)N1CCC(n2nnn(-c3ccccc3)c2=O)CC1 | 113.8% |
| COCCN1CCC(c2nc3ccccc3[nH]2)CC1 | 5.31% |
| CN(Cc1ccccc1O)C(=O)Nc1cc(F)cc(N2CCCC2)c1 | -6.524% |
| O=C(NCc1cnc2n1CCN(Cc1nccs1)CC2)C1CCC1.O=C(O)C(F)(F)F | 95.25% |
| Cc1n[nH]c(C)c1NC(=O)C1CCCN(C(=O)NCC(C)C)C1 (configuration not stated) | 113.5% |
| CCS(=O)(=O)c1ccc(N2CCC(NC(=O)c3cnn(C)c3)CC2)cc1 | 0.7528% |
| COc1ccc(-c2cccc3c2OC(CN)C3)cc1F (configuration not stated) | -8.297% |
| CCN1CCN(c2ccc(CNC(=O)c3ccc(Cl)o3)cn2)CC1 | 4.733% |
| CCCC(=O)N1CCCC(c2ccccn2)C1 (configuration not stated) | 152.5% |
| Cc1nc(CNCC(O)COc2ccc3c(c2)OCO3)cs1 (configuration not stated) | -10.52% |
| COCC1(CNC(=O)Nc2cc(F)ccc2OC)CCCC1 | -0.947% |
| Cc1cc(F)c(S(=O)(=O)NCCCN2CCC(O)CC2)cc1F | 7.324% |

| Structure (SMILES) | Percent Effect |
| --- | --- |
| O=C(N1CCOCC1)N1CC[C@@](O)(c2ccccc2)[C@H]2CCCC[C@@H]21 | 4.203% |
| O=C1NCC2(CCCN(CCc3ccccc3)C2)Oc2ccccc21 (configuration not stated) | -15.46% |
| Cn1cccc1CN1CCc2c(nc(-c3ccccn3)[nH]c2=O)C1 | 114.7% |
| N#Cc1cc(NS(=O)(=O)CC2CCCCO2)ccc1F (configuration not stated) | -2.711% |
| CC(C)c1nnc(NC(=O)NCc2ccc(CO)c(F)c2)s1 | -3.606% |
| CN1Cc2ccccc2CC2(CCN(Cc3nccn3C)CC2)C1=O | 94.48% |
| CN(C)S(=O)(=O)N1CCC(C)(c2ncc(C(N)=O)s2)CC1 | 173.8% |
| Cc1cc(C)n(CC2CN(CCC(=O)NC3CCCCC3)CCO2)n1 (configuration not stated) | 118.1% |
| CNc1nc(C(=O)N2CCC3(CCCN(CC4CC4)C3=O)C2)cs1 (configuration not stated) | -46.01% |
| CC1CCC(NC(=O)Nc2ccc(CC(=O)N(C)C)cc2)CC1 (configuration not stated) | 5.136% |
| CN(Cc1ccccn1)C(=O)Nc1cc(C(F)(F)F)c[nH]c1=O | 11.49% |
| Cc1cccc(C)c1OCCCN1CCC(n2cncn2)CC1 | 115.1% |
| Cc1cc(F)ccc1-n1cc(O)c(C(N)=O)n1 | 117.5% |
| c1ccc(-c2noc(CNC3CCCN(c4cccnn4)C3)n2)nc1 (configuration not stated) | 15.74% |
| CN(C)C(=O)c1c[nH]nc1C1CCN(S(=O)(=O)c2ccc(Cl)cc2)CC1 | 131.9% |
| Cc1noc(C)c1CNC(=O)c1ccc(NC2CC2)nc1 | 4.161% |
| Cc1nn(C)cc1-c1cc(C(=O)NCC(C)(C)c2cccc(F)c2)n[nH]1 | 113.6% |
| O=C(Cc1ccsc1)N1CCOC(c2nc(-c3ncccn3)no2)C1 (configuration not stated) | 131.4% |
| CC1CN(Cc2ccccc2)CCCN1CCCS(C)(=O)=O (configuration not stated) | -4.156% |
| C1CCN(CCN2CCCCC2C2OCCO2)CC1 (configuration not stated) | 105.6% |
| CC(=O)Nc1nc(C2CCN(CC(N)=O)CC2)cs1 | -6.255% |
| CN1CCCN(C(=O)c2cc3c(s2)CCN3C(=O)C2CC2)CC1 | 2.998% |

| Structure (SMILES) | Percent Effect |
| --- | --- |
| COc1cccc2c1OCC(C(=O)N1CCN(C3CCCC3)C(=O)C1)C2 (configuration not stated) | -9.278% |
| CCOC(=O)N1CCCn2nc(C(=O)NCCN(C)C)cc2C1 | -7.985% |
| CN(C)C(=O)CCC[S+]([O-])Cc1cc(Cl)ccc1Cl (configuration not stated) | 0.1259% |
| c1cnn(CC2CN(Cc3nc(-c4ccsc4)no3)CCO2)c1 (configuration not stated) | -8.782% |
| Cc1ccc(S(=O)(=O)N2CCCCC(N3CCN(C)CC3)C2)cc1F (configuration not stated) | -10.96% |
| CCN1CCCC1Cn1ccc2ccc(C(=O)OC)cc2c1=O (configuration not stated) | -21.42% |
| CNS(=O)(=O)c1csc(C(=O)N(C)Cc2ccccc2C)c1 | -9.289% |
| O=C(NCC1CCOCC1)[C@H]1C[C@@H]2CCN(Cc3ccccc3)C[C@H]2O1.O=C(O)C(F)(F)F | 108.7% |
| CCc1nnc2n1CCN(Cc1csc(-c3ncccn3)n1)C2 | -18.32% |
| COc1ccc(C)c2c1N(C(=O)c1cnc3onc(C)c3c1)CCC2 | 2.409% |
| COc1cc(Cl)c(C)cc1-n1nnc(C(=O)O)c1-c1ccncc1 | -11.88% |
| CN1CC(C(=O)NCc2cccnc2OCc2ccccc2)CC1=O (configuration not stated) | 10.22% |
| CCC(=O)N1C[C@@H](C(=O)NC)[C@H](c2ccnc(N3CCCC3)n2)C1.Cl | 103.8% |
| O=C(NC1CC1)[C@@H]1CCO[C@@H]2CCN(CC3CCC3)C[C@H]21.O=C(O)C(F)(F)F | -19.72% |
| Cc1csc([C@H]2C[C@@H]3CCN(Cc4cnn(C)c4)C[C@H]3O2)n1 | 5.32% |
| CN(C)c1ccc(CN2C[C@H]3CC[C@@H]2CN(C2CCOCC2)C3)cn1 | 13.91% |
| CN1CC2(CCN(C(=O)Cc3ccc(O)c(F)c3)CC2)CC1=O | -5.557% |
| CCOCCN1CCN(Cc2nnc(C3CC3)o2)CC1C (configuration not stated) | -16.34% |
| Cn1c2c(ccc1=O)CC(NC(=O)Cc1ccsc1)CC2 (configuration not stated) | -9.793% |
| CC[C@H](C)[C@H](N)C(=O)N1CC(=O)c2sc(NC3CCCCC3)nc2C1 | 89.49% |
| COc1cc2cc(C)c(SCCN3CCCCC3)nc2cc1OC.Cl | 107.6% |
| C[C@H](O)CNC(=O)c1cnc(-c2ccccc2)nc1O | -14.22% |

| Structure (SMILES) | Percent Effect |
| --- | --- |
| CC(C)NC(=O)c1cc2c([nH]c1=O)CC(c1cccs1)CC2=O (configuration not stated) | -15.67% |
| O=C(COc1coc(CN2CCCC2)cc1=O)NCc1ccccc1Cl | 13.29% |
| CCOc1ccc(C#N)cc1NC(=O)N1CCC(N2CCCC2)C1 (configuration not stated) | -9.106% |
| Cc1cc(-n2cccn2)ccc1CN1CCC(O)(CN2CCCCC2)C1 (configuration not stated) | -16.49% |
| Cc1ccc(CN(C)C(=O)CN2CCCC2c2cnn(C)c2)cc1 (configuration not stated) | -7.848% |
| CCN(C(=O)NCc1ccccc1OC(F)F)C(C)c1cccnc1 (configuration not stated) | -11.48% |
| CCc1noc(C2CCCCN2C(=O)c2ccn(C3CCCC3)n2)n1 (configuration not stated) | 52.74% |
| CNC(=O)c1cn2cc(-c3ccccc3Cl)n(CC=C(C)C)c(=O)c2n1 | 16.22% |
| Cc1n[nH]c(C)c1CNCC(O)c1ccc(F)c(F)c1 (configuration not stated) | -7.93% |
| Cc1nc(C2CCCN(C(=O)c3scnc3C)C2)no1 (configuration not stated) | -0.5479% |
| CCn1nccc1C(=O)N1CCCCC1CCc1ccc(O)cc1 (configuration not stated) | 1.71% |
| C[C@@H]1CN(C(=O)CCCN2CCCC2)CC[C@@]1(O)C1CCOCC1 | -4.515% |
| Cc1ccc(CNC(=O)c2c[nH]nc2NC(=O)COCC2CC2)cc1 | -19.21% |
| NC(=O)c1ccc(-n2ccnc2C2CC2)cc1N1CCCC1 | 30.18% |
| O=C(c1ccnc(C2CCNCC2)c1)N1CCCC(CO)C1 (configuration not stated) | 100.1% |
| COCC(=O)N1CCC2(CC1)CC(N1CCN(C)CC1)CO2 (configuration not stated) | -3.796% |
| CC(C)N(C)Cc1cn2c(n1)CN(Cc1ccsc1)CC2.O=C(O)C(F)(F)F.O=C(O)C(F)(F)F | 6.195% |
| COC[C@@]12CCO[C@@H]1CCN(C(=O)C1CC(F)(F)C1)C2 | -30.77% |
| Cc1nc(O)cc(C2CCN(C(=O)c3ccsc3)CC2)n1 | -4.98% |
| Brc1cnc(NCCCOCC2CCOC2)nc1 (configuration not stated) | -7.311% |
| Cc1noc(C2CCC3(CCN(C(=O)C4=CCCCC4)CC3)O2)n1 (configuration not stated) | -12.42% |
| Cc1occc1C(=O)N1Cc2nccn2CC(CN2CCCC2)C1.O=C(O)C(F)(F)F (configuration not stated) | -14.64% |

| Structure (SMILES) | Percent Effect |
| --- | --- |
| COCCCN1CCC(NC(=O)C(C)C)CC1 | 12.3% |
| Cc1nn(C)c(C)c1C1CCCN1Cc1cccc(C(=O)N(C)C)c1 (configuration not stated) | -5.304% |
| COCCC1COC2(CCN(C(=O)C3CCCCC3)CC2)C1 (configuration not stated) | -0.113% |
| CNC(=O)NC(=O)C(C)Nc1ccccc1OCCOC (configuration not stated) | -4.777% |
| CCOC(=O)[C@H]1[C@@H](O)C(=O)N(C)C12CCN(S(=O)(=O)CC)CC2 | 107.6% |
| CS(=O)(=O)NCC1CCCCN1Cc1cccc(C#N)c1 (configuration not stated) | 20.87% |
| CN1CCN(c2ccc3ccc(C(=O)N4CCCCO4)cn23)CC1.O=C(O)C(F)(F)F | -14.14% |
| COc1ccncc1NC(=O)C1(c2ccccc2)CC1 | -4.467% |
| CCOCCn1nc(C)cc1C(=O)N1CC[C@](O)(CC)[C@H](O)C1 | -19.56% |
| O=C(CCc1ccccc1Br)NCC(=O)NCc1ccccc1 | 2.467% |
| Cc1ccc(C(=O)N(C)CC(=O)Nc2cccc(C)n2)cn1 | -9.643% |
| Cc1ccc(C(CNC(=O)Cc2nc3ncccn3n2)N(C)C)cc1 (configuration not stated) | -10.58% |
| COCCN1CCC(CN(CC2CCCO2)C(=O)COC)CC1 (configuration not stated) | -4.712% |
| Cc1ncc(CN(Cc2ccccn2)Cc2ccccc2Cl)n1C.O=C(O)CC(O)(CC(=O)O)C(=O)O | 124.9% |
| Cc1cnn(CCNCc2ccc(C#N)cc2F)c1 | -2.376% |
| Cc1nnc(C(C)Nc2cccc(COCC(F)(F)C(F)F)c2)o1 (configuration not stated) | 6.562% |
| CC(C)NC(=O)N(Cc1cc(O)nc2ccccc12)C(C)C | 134.4% |
| CN1C(=O)CC(c2ccccc2)C12CCN(C(=O)c1ccc[nH]1)CC2 (configuration not stated) | -3.808% |
| O=C(c1n[nH]cc1Cl)N1CCCC(n2nnc3cc(F)ccc32)C1 (configuration not stated) | 121.3% |
